# About 410 targets per protein were measured; listed, in parts, are those with the strongest signals and a random draw of the rest.
# Legend:
# Assay in all cases: glycan array binding signal (z-score within array); higher = stronger binding
# Details in all cases: glycan notation: IUPAC condensed, linker removed
# [1] = target: Gal(b1-4)GlcNAc(b1-3)Gal(b1-4)GlcNAc(b1-3)[Gal(b1-4)GlcNAc(b1-3)Gal(b1-4)GlcNAc(b1-6)]GalNAc
# Procedure, shortened: (§1)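 Glycan array binding is given as a within-array Z-score, which can be read as non-binding when negative. The arrays, 3228 of them, came from the Consortium for Functional Glycomics database and were retained only where the protein sequence was available. Z-scores were averaged across arrays of the same protein sequence at different concentrations or buffers and across linkers.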
# [2] = target: Gal(b1-4)GlcNAc(b1-3)GalNAc
# Procedure, shortened: as §1
# [3] = target: Gal3S(b1-4)Glc6S
# Procedure, shortened: as §1
# [4] = target: Gal3S(b1-4)[Fuc(a1-3)]Glc
# Procedure, shortened: as §1
# [5] = target: Gal4S(b1-4)GlcNAc
# Procedure, shortened: as §1
# [6] = target: Gal6S(b1-4)GlcNAc
# Procedure, shortened: as §1
# [7] = target: GalNAc(b1-3)Gal(a1-6)Gal(b1-4)Glc
# Procedure, shortened: as §1
# [8] = target: GalNAc(b1-4)GlcNAc6S
# Procedure, shortened: as §1
# [9] = target: GalNAc6S(b1-4)GlcNAc
# Procedure, shortened: as §1
# [10] = target: Glc(a1-4)Glc
# Procedure, shortened: as §1
# [11] = target: Glc(b1-4)Glc
# Procedure, shortened: as §1
# [12] = target: GlcNAc(b1-3)Gal(b1-4)GlcNAc(b1-3)Gal(b1-4)GlcNAc(b1-3)Gal(b1-4)GlcNAc(b1-2)Man(a1-3)[GlcNAc(b1-3)Gal(b1-4)GlcNAc(b1-3)Gal(b1-4)GlcNAc(b1-3)Gal(b1-4)GlcNAc(b1-2)Man(a1-6)]Man(b1-4)GlcNAc(b1-4)[Fuc(a1-6)]GlcNAc
# Procedure, shortened: as §1
# [13] = target: GlcNAc(b1-4)GlcNAc
# Procedure, shortened: as §1
# [14] = target: Kdn(a2-3)Gal(b1-3)GlcNAc
# Procedure, shortened: as §1
# [15] = target: Man(a1-2)Man(a1-3)[Man(a1-2)Man(a1-6)]Man(a1-6)[Man(a1-2)Man(a1-2)Man(a1-3)]Man(b1-4)GlcNAc(b1-4)GlcNAc
# Procedure, shortened: as §1
# [16] = target: Man(a1-3)[Man(a1-6)]Man(b1-4)GlcNAc(b1-4)[Fuc(a1-6)]GlcNAc
# Procedure, shortened: as §1
# [17] = target: Neu5Ac(a2-3)Gal(b1-3)]Neu5Ac(a2-3)Gal(b1-4)]GlcNAc
# Procedure, shortened: as §1
# [18] = target: Neu5Ac(a2-3)Gal(b1-4)GlcNAc(b1-3)Gal(b1-4)GlcNAc(b1-3)Gal(b1-4)GlcNAc(b1-2)Man(a1-3)[Neu5Ac(a2-3)Gal(b1-4)GlcNAc(b1-3)Gal(b1-4)GlcNAc(b1-3)Gal(b1-4)GlcNAc(b1-2)Man(a1-6)]GalNAc
# Procedure, shortened: as §1
# [19] = target: Neu5Ac(a2-3)Gal(b1-4)GlcNAc(b1-3)GalNAc
# Procedure, shortened: as §1
# [20] = target: Neu5Ac(a2-3)Gal(b1-4)[Fuc(a1-3)]GlcNAc(b1-3)GalNAc
# Procedure, shortened: as §1
# [21] = target: Neu5Ac(a2-6)Gal(b1-3)GlcNAc(b1-3)[Gal(b1-4)GlcNAc(b1-6)]Gal(b1-4)Glc
# Procedure, shortened: as §1
# [22] = target: Neu5Ac(a2-6)Gal(b1-4)GlcNAc(b1-2)Man(a1-3)[GlcNAc(b1-2)Man(b1-4)GlcNAc(b1-2)Man(a1-6)]Man(b1-4)GlcNAc(b1-4)GlcNAc
# Procedure, shortened: as §1
# [23] = target: Neu5Ac(a2-6)Gal(b1-4)GlcNAc(b1-2)Man(a1-3)[GlcNAc(b1-4)][Neu5Ac(a2-6)Gal(b1-4)GlcNAc(b1-2)Man(a1-6)]Man(b1-4)GlcNAc(b1-4)GlcNAc
# Procedure, shortened: as §1
# [24] = target: Neu5Ac(a2-6)Gal(b1-4)GlcNAc(b1-6)[Gal(b1-3)]GalNAc
# Procedure, shortened: as §1
# [25] = target: Neu5Ac(a2-6)GalNAc(b1-4)GlcNAc6S
# Procedure, shortened: as §1
# [26] = target: Neu5Ac(a2-8)Neu5Ac(a2-3)Gal(b1-4)GlcNAc
# Procedure, shortened: as §1
# [27] = target: Neu5Ac(a2-8)Neu5Gc(a2-3)Gal(b1-4)GlcNAc
# Procedure, shortened: as §1
binder,measurement,setting,value
"LlpA1 (Pseudomonas fluorescens), Q4KHC3 (protein) MGSSHHHHHHSSGLVPRGSHMAWIRYDFTDNGSSVLPARYYMAPNQYLQSPNKRFKLLFQADGNLALYDGAQLAWVADQNTPFTNVSKGNKKDPMMVFMNYGFVLDDPLRGRIWSTTPSDPTMGSREDASLRAFTQVQDDGNIVTVDTIPHWYAPNGRVFTPAVGAAMIIGGTTELVPGQFYSAGEHSLVFQGDGNLVVYGPNSSVIWATYTQNKGGVRCVMQEDGNLVIYAANNGVVWQSGTGGHPGATIRLQANGSFTIVTERPVWARFGYTPTIKPPRVFYPDHKWKTGSYTWNNVF",glycan array binding signal (z-score),[1],2.36
same,glycan array binding signal (z-score),[2],-0.927
same,glycan array binding signal (z-score),[3],-0.494
same,glycan array binding signal (z-score),[4],-0.518
same,glycan array binding signal (z-score),[5],0.315
same,glycan array binding signal (z-score),[6],0.079
same,glycan array binding signal (z-score),[7],0.158
same,glycan array binding signal (z-score),[8],1.64
same,glycan array binding signal (z-score),[9],1.35
same,glycan array binding signal (z-score),[10],0.211
same,glycan array binding signal (z-score),[11],-1.02
same,glycan array binding signal (z-score),[12],1.27
same,glycan array binding signal (z-score),[13],0.141
same,glycan array binding signal (z-score),[14],-0.948
same,glycan array binding signal (z-score),[15],0.448
same,glycan array binding signal (z-score),[16],-0.367
same,glycan array binding signal (z-score),[17],0.082
same,glycan array binding signal (z-score),[18],2.75
same,glycan array binding signal (z-score),[19],-0.31
same,glycan array binding signal (z-score),[20],0.206
same,glycan array binding signal (z-score),[21],-0.201
same,glycan array binding signal (z-score),[22],2.45
same,glycan array binding signal (z-score),[23],-0.209
same,glycan array binding signal (z-score),[24],0.228
same,glycan array binding signal (z-score),[25],-0.028
same,glycan array binding signal (z-score),[26],-0.552
same,glycan array binding signal (z-score),[27],8.89
